TTR transcr act – increases transthyretin transcription; SH-SY5Y TTR promoter Gaussia luciferase, luminescence; 100% = recombinant luciferase protein wells; activation, % at 16.7 µM; 92,000 tested, 1.3% active; AID 1117267;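 active = activation above the mean of all tested compounds plus 3 SD, cut at about 9.5% in these data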;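 note: cells exposed to compounds for one day before reading; 0% = median of all test compound wells on the plate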
TTR inh HuH7 – decreases TTR transcription in HuH7 cells in activator counter-screen | inhibition, % at 16.7 µM | 1,100 tested, 4% active | shares compounds with TTR transcr act | HuH7 TTR promoter-Gaussia luciferase reporter, luminescence;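 active = average inhibition above the solvent-only control wells' mean plus 3 SD, cut at about 15% in these data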;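 note: 0% = cells with DMSO only and 100% = cells with inhibitor control FD; inhibitors lower well luminescence so higher value means more inhibition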
TTR up confirm – human TTR transcription activation, confirmation. activation, % at 16.7 µM. 1,100 tested, under 10 active. AID 1117280. shares compounds with TTR transcr act. SHSY5Y TTR promoter Gaussia luciferase, luminescence; 100% = purified Lucia enzyme wells, no cells;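 active = mean activation above a set limit taken from the earlier primary screen, cut at about 11% in these data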;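 note: 0% = DMSO-treated cells and 100% = recombinant Lucia luciferase without cells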
Active calls of the source: *. The sample as a whole holds a higher share of hits than the screen did.

SMILES	TTR transcr act	others
Cn1nnnc1SCC(=O)N1CCN(C(=O)c2ccco2)CC1	-1
Oc1cccc(-c2csc(C(O)(c3ccccc3)C(F)(F)F)n2)c1 (stereo unspecified)	2
O=C(Nc1ccccc1)c1cc2n(n1)C(C(F)(F)F)CC(C1CC1)N2 (stereo unspecified)	14*	TTR inh HuH7=-15;TTR up confirm=1
CC[C@]1(C(=O)OC)[C@H]2C(=O)N(Cc3ccccc3)C(=O)[C@H]2[C@H]2CN=C(SCc3ccc(C)cc3)N21	-1
Cc1cc(C)cc(N2C(=O)C3CCCN3C2=S)c1 (stereo unspecified)	0
O=C1CN(C(=O)CCCc2c[nH]c3ccccc23)c2ccccc2N1	2
CCOC(=O)[C@@H]1[C@H]2COc3cc(OC)ccc3[C@H]2N2C(=O)N(c3ccc(OC)cc3)C(=O)[C@]12C	-2
CC1(C)CC(=O)C(C=NCCN2CCN(C(=O)c3ccccc3)CC2)=C(O)C1	2
Cc1ccccc1NC(=O)/C(C#N)=C/c1ccsc1	1
CC(=O)c1c(C)[nH]c(C(=O)COC(=O)CCSc2ccccc2)c1C	-2
COc1ccccc1OCC(=O)NNC(=S)NC(=O)c1ccco1	-2
CC(C)C(=O)N[C@H]1CCC2C3CC=C4C[C@@H](O)CC[C@]4(C)C3CC[C@@]21C (stereo partly specified)	-1
CCOC(=O)c1c(NC(=O)COc2cccc3c2CCN(C)C3=O)sc2c1CCC2	-2
O=C(CCCCC(=O)OCC1CCCO1)OCC1CCCO1 (stereo unspecified)	2
Nn1c(SCC(=O)NC(=O)NCc2ccco2)nnc1-c1ccc(OC(F)F)cc1	4
CC(NC(=O)c1ccco1)C(=O)OCc1cccc(C(F)(F)F)c1 (stereo unspecified)	11*	TTR inh HuH7=-10;TTR up confirm=1
O=C(Nc1ccn(Cc2ccccc2)n1)c1ccc(F)cc1	-1
Cc1cc(C)n(C(C)CC(=O)N2CCc3ccccc32)n1 (stereo unspecified)	1
CN(Cc1ccco1)S(=O)(=O)c1nnc(NC(=O)c2ccccc2Cl)s1	-1
O=C(COC(=O)c1ccc2ncsc2c1)NCc1cccc(Cl)c1	-2
CCCCn1c(N)c(N(CCC(C)C)C(=O)COC(=O)c2cccnc2SC)c(=O)[nH]c1=O	0
Cc1ccc(N2C(=O)C3CCCN3C2=S)cc1 (stereo unspecified)	0
C[C@H](CO)N1C[C@H](C)[C@@H](CN(C)C(=O)Cc2ccccc2)OCCCC[C@H](C)Oc2ccc(NC(=O)NC3CCCCC3)cc2C1=O	4
Cc1ccc(-c2nc3cc(C)c(Br)c(C)n3c2CC2CCCCC2)cc1	9.8*	TTR inh HuH7=-9;TTR up confirm=0
Cc1ccccc1OCCCSc1nc2ccccc2[nH]1	31*	TTR inh HuH7=-19;TTR up confirm=0
SMILES	TTR transcr act	others
COc1ccccc1OCCN1C(=O)S/C(=C\c2ccco2)C1=O	10*	TTR inh HuH7=-13;TTR up confirm=0
O=C(C1CCCCC1)N1C[C@H](n2cc(-c3ccc(F)cc3)nn2)[C@@H](O)C[C@@H]1c1ccccc1	13*	TTR inh HuH7=-7;TTR up confirm=-1
N#Cc1ccc(C(=O)OCC(=O)Nc2cccnc2Cl)cc1	16*	TTR inh HuH7=-10;TTR up confirm=-1
O=C(c1cccc(Cl)c1)N1CCCC(c2ccc(Cl)cc2)=N1	5
COc1ccc(NC(=O)C2(C)CCN2Cc2ccc3ccccc3c2)cc1OC (stereo unspecified)	-1
O=C(NCCNC(=O)c1ccccn1)c1ccccc1	-1
COC(=O)c1ccc(-c2nc(-c3cccs3)no2)cc1	13*	TTR inh HuH7=11;TTR up confirm=-1
CCN1CCN(CC(O)COc2ccc3c(c2)CCC3)CC1 (stereo unspecified)	1
COc1cc2sc3ccc(-c4ccc(CN5CCOCC5)cc4)cc3c(=O)c2cc1OC	0
Cc1cc(N2CCN(C)CC2)nc2ccc(NC(=S)NCCN3CCc4ccccc4C3)cc12	-1
NC(=O)NCc1ccc(F)cc1	0
O=C(NNC(=O)c1ccccc1O)c1ccc(Br)cc1	1
COc1ccc(-c2cc(=O)oc3cc(OCC(C)=O)ccc23)cc1	0
Cc1ccccc1CN1N=C(/C=C/c2ccccc2)CCC1=O	2
COC(=O)c1ccc(CSC2=NC[C@@H]3[C@@H]4C(=O)N(C)C(=O)[C@@H]4[C@](Cc4ccccc4)(C(=O)OC)N23)cc1	0
CCCCc1ccc(NC(=S)N2CCN(C)CC2)cc1	7
COc1ccc(CN2CCC3CC2c2cc(-c4cccc(C)c4)ccc23)cc1 (stereo unspecified)	0
Cc1ccc(NC(=O)c2ncn(CCCN3CCN(c4ncccn4)CC3)n2)cc1C	-1
Cn1c(=O)c2c(nc(CN3CCc4ccccc4C3)n2Cc2ccccc2F)n(C)c1=O	0
Cc1cn(CC(=O)c2ccccc2)c2ccccc12	0
O=C(NNC(=S)NC1CC2C=CC1C2)c1ccncc1 (stereo unspecified)	1
COc1ccc(CCn2nnnc2C(CC(C)C)N2CCC(C(N)=O)CC2)cc1OC (stereo unspecified)	4
N/C(=N\OC(=O)c1ccc(OCC(F)(F)F)nc1)c1ccc(Cl)cc1	1
CN(Cc1cccc2cnccc12)C(=O)CCc1nnc(CCc2ccccc2)o1	0
CCN(c1ccccc1)S(=O)(=O)c1ccc(F)cc1	1
SMILES	TTR transcr act	others
Cc1cc(C)n(C(=O)CNc2cccc(Cl)c2C)n1	11*	TTR inh HuH7=-14;TTR up confirm=-1
O=C(CO/N=C/c1c(Cl)cccc1Cl)NNC(=O)c1cccc(Cl)c1	2
CC(C)Cc1csc(=S)[nH]1	1
O=C(O)c1ccc(CSc2nnc(Cc3ccccc3)o2)cc1	13*	TTR inh HuH7=42*;TTR up confirm=-2
CCOC(=O)[C@H]1[C@H]2COc3ccc(Cl)cc3[C@@H]2N2C(=O)c3ccc(C)cc3NC(=O)[C@@]12C	13*	TTR inh HuH7=-10;TTR up confirm=-1
COc1ccc(-c2cc(C(F)(F)F)n3nc(C)cc3n2)cc1	14*	TTR inh HuH7=9;TTR up confirm=-1
COc1cc(N)c(Cl)cc1C(=O)OCC(=O)c1cccs1	-2
CSc1ncccc1C(=O)OCc1c(F)cccc1Cl	0
CCc1cccc(CC)c1NC(=O)C1SC(=Nc2ccccc2C)C(c2nc3ccccc3s2)=C1N (stereo unspecified)	-2
C#CCNC(=O)C[C@@H]1C(=O)N(CCc2ccc(Cl)cc2)C2=CCCCC[C@]21C(=O)OC	1
O=C(O/N=C1/CCCc2occc21)c1ccccc1	-3
Cc1ccc2oc(-c3ccc(C)c(NC(=S)NC(=O)c4cccs4)c3)nc2c1	0
COC(=O)c1ccc(CN2C(=O)c3ccccc3C2=O)o1	0
C=CCC[C@@H](Cc1ccc(F)cc1)C(=O)OC[C@@H]1CCCN1C(=O)[C@H](CC=C)CC(=O)N[C@H](CO)Cc1ccccc1	17*	TTR inh HuH7=0;TTR up confirm=-2
NC(=NCCc1ccc(Cl)cc1)NS(=O)(=O)c1ccccc1	8

Screens: PubChem, The Scripps Research Institute Molecular Screening Center
